Test results: publication PMC7862700, “An all-to-all approach to the identification of sequence-specific readers for epigenetic DNA modifications on cytosine”

How the values were obtained:
Test in all cases: DAPPL (digital affinity profiling via proximity ligation, sequencing); 10 mM Tris-HCl pH 7.5, 50 mM NaCl, 1 mM DTT, 4% glycerol, room temperature, 30 min; GST-TFs on glutathione beads, 16-mer random dsDNA library, 0.1% formaldehyde crosslink after washing; high values mean tight binding
FLI1 = biological target: T1, FLI1 (Homo sapiens, UniProt Q01543 1-452); details: protein: recombinant; tags: N-terminal GST; dsDNA, one strand shown
T1 sequence: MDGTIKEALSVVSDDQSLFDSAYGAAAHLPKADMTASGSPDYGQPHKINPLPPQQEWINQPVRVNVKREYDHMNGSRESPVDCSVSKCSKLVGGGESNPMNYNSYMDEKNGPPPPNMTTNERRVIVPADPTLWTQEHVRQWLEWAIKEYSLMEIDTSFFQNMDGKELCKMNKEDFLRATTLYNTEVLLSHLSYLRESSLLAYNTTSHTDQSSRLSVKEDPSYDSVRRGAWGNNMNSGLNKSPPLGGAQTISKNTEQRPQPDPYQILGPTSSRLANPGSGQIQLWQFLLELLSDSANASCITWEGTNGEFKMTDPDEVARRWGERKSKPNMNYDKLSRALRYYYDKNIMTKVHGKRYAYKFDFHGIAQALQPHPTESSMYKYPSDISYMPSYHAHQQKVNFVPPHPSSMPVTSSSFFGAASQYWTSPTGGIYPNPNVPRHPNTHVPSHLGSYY
Outline: (§1)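 Each value of binding signal is a hexamer's read frequency for a factor divided by the same hexamer's frequency in the tag-only sample. Barcoded, bead-captured GST fusions of human transcription factors made in yeast were pooled with that sample and incubated with 200 nmole of a random double-stranded 16-mer DNA library in Tris/NaCl/DTT/glycerol buffer at room temperature for 30 min. Washing, 0.1% formaldehyde crosslinking, proximity ligation, PCR and Illumina NextSeq500 sequencing followed.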

ELK1 = biological target: T2, ELK1 (Homo sapiens, UniProt P19419 1-428); details: protein: recombinant; tags: N-terminal GST; dsDNA, one strand shown
T2 sequence: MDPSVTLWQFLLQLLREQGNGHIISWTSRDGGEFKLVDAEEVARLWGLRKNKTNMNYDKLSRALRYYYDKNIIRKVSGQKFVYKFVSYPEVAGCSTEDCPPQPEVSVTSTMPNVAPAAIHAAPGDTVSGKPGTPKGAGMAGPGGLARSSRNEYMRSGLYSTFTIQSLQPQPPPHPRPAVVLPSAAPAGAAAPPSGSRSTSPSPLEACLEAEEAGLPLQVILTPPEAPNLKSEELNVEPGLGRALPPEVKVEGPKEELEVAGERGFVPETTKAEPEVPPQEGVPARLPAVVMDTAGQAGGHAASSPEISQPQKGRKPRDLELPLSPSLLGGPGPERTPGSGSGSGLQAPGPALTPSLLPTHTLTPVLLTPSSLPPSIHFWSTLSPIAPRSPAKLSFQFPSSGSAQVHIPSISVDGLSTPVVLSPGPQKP
Outline: as §1

GABPA = biological target: T3, GABPA (Homo sapiens, UniProt Q06546 1-454); details: protein: recombinant; tags: N-terminal GST; dsDNA, one strand shown
T3 sequence: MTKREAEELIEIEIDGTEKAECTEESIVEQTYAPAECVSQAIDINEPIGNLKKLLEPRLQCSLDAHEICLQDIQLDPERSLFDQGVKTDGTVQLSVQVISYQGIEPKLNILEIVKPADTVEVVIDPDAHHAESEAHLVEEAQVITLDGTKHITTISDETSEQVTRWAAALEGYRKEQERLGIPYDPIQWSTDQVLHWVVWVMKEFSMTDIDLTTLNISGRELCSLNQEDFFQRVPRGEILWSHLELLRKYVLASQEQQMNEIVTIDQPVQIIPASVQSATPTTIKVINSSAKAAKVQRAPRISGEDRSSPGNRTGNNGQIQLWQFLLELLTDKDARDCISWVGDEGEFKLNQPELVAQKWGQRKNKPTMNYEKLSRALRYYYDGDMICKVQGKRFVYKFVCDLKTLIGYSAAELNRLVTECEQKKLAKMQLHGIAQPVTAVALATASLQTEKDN
Outline: as §1

ERG = biological target: T4, ERG (Homo sapiens, UniProt P11308 1-479); details: protein: recombinant; tags: N-terminal GST; dsDNA, one strand shown
T4 sequence: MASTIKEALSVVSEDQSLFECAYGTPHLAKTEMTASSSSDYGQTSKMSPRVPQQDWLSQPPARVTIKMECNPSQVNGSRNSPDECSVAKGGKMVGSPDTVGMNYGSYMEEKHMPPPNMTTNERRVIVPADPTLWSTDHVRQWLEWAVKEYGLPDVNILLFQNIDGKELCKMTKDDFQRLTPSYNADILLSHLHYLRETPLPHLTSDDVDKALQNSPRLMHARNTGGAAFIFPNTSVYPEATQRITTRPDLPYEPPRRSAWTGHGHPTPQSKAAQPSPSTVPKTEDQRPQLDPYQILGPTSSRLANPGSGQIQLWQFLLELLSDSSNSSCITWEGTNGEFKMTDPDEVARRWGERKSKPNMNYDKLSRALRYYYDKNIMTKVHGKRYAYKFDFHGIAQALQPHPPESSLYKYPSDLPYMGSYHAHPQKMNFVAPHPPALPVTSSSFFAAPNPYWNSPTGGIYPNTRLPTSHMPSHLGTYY
Outline: as §1

ELF1 = ELF1 (Homo sapiens, UniProt P32519 1-619); details: protein: recombinant; tags: N-terminal GST; dsDNA, one strand shown
Outline: as §1

EHF = biological target: T5, EHF (Homo sapiens, UniProt Q9NZC4 1-300); details: protein: recombinant; tags: N-terminal GST; dsDNA, one strand shown
T5 sequence: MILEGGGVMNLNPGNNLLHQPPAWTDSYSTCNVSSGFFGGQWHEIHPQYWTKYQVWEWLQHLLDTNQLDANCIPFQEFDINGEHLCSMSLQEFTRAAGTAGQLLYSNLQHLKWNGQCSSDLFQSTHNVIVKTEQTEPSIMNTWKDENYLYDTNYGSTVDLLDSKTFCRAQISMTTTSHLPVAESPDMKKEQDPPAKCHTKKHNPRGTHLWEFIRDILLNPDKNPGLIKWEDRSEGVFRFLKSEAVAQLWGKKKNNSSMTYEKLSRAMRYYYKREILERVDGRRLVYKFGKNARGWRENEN
Outline: as §1

SPI1 = SPI1 (Homo sapiens, UniProt P17947 1-270); details: protein: recombinant; tags: N-terminal GST; dsDNA, one strand shown
Outline: as §1

SPIB = SPIB (Homo sapiens, UniProt Q01892 1-262); details: protein: recombinant; tags: N-terminal GST; dsDNA, one strand shown
Outline: as §1

ELK3 = biological target: T6, ELK3 (Homo sapiens, UniProt P41970 1-407); details: protein: recombinant; tags: N-terminal GST; dsDNA, one strand shown
T6 sequence: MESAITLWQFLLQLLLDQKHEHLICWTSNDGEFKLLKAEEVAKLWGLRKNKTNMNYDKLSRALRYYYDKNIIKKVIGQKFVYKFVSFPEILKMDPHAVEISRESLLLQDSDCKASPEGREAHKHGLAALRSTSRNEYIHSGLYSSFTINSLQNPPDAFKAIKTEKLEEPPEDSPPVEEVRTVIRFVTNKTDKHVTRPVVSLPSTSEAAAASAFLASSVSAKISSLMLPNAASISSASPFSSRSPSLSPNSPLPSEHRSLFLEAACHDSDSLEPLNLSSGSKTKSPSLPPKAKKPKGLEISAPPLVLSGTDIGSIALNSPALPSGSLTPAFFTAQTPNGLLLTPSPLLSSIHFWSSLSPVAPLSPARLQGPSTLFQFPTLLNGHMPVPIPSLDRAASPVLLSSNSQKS
Outline: as §1

FEV = biological target: T7, FEV (Homo sapiens, UniProt Q99581 1-238); details: protein: recombinant; tags: N-terminal GST; dsDNA, one strand shown
T7 sequence: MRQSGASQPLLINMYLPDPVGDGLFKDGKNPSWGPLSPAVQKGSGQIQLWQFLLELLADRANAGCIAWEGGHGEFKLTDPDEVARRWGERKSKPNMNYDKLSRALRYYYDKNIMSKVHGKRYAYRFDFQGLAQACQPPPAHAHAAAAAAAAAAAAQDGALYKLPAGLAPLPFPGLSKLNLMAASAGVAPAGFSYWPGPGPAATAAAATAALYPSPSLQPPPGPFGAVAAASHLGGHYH
Outline: as §1

ETV5 = ETV5 (Homo sapiens, UniProt P41161 1-510); details: protein: recombinant; tags: N-terminal GST; dsDNA, one strand shown
Outline: as §1

HSF1 = HSF1 (Homo sapiens, UniProt Q00613 1-529); details: protein: recombinant; tags: N-terminal GST; chain copies: 3; dsDNA, one strand shown
Outline: as §1

SPIC = biological target: T8, SPIC (Homo sapiens, UniProt Q8N5J4 1-248); details: protein: recombinant; tags: N-terminal GST; dsDNA, one strand shown
T8 sequence: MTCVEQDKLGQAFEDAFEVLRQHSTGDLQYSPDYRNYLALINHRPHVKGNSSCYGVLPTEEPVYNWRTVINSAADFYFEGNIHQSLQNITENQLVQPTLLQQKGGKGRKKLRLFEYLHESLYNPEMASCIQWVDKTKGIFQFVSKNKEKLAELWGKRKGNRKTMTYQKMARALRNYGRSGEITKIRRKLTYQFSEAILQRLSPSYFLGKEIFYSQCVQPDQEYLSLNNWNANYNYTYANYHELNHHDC
Outline: as §1

ELF4 = ELF4 (Homo sapiens, UniProt Q99607 1-663); details: protein: recombinant; tags: N-terminal GST; dsDNA, one strand shown
Outline: as §1

ELK4 = biological target: T9, ELK4 (Homo sapiens, UniProt P28324-2 1-405); details: protein: recombinant; tags: N-terminal GST; dsDNA, one strand shown
T9 sequence: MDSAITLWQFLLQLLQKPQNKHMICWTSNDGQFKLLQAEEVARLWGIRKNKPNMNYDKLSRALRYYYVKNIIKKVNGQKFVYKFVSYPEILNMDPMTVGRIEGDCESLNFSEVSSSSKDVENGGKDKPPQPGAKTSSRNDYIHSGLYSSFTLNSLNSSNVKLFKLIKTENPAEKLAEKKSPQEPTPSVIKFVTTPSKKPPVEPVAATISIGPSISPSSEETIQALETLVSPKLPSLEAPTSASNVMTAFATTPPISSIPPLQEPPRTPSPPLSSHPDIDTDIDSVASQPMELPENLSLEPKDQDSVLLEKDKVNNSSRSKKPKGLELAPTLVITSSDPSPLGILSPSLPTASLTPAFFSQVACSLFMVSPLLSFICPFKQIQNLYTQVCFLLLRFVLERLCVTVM
Outline: as §1

ETV2 = biological target: T10, ETV2 (Homo sapiens, UniProt O00321 1-342); details: protein: recombinant; tags: N-terminal GST; dsDNA, one strand shown
T10 sequence: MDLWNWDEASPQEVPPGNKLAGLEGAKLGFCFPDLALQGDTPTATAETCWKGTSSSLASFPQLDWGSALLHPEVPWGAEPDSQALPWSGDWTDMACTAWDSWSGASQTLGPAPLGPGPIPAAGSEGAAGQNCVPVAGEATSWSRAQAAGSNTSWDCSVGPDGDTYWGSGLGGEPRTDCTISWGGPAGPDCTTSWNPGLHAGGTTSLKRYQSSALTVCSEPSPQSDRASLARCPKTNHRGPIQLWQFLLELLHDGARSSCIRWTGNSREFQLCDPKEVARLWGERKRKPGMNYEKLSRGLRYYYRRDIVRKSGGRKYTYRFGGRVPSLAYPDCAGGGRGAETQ
Outline: as §1

ELF3 = biological target: T11, ELF3 (Homo sapiens, UniProt P78545 1-371); details: protein: recombinant; tags: N-terminal GST; dsDNA, one strand shown
T11 sequence: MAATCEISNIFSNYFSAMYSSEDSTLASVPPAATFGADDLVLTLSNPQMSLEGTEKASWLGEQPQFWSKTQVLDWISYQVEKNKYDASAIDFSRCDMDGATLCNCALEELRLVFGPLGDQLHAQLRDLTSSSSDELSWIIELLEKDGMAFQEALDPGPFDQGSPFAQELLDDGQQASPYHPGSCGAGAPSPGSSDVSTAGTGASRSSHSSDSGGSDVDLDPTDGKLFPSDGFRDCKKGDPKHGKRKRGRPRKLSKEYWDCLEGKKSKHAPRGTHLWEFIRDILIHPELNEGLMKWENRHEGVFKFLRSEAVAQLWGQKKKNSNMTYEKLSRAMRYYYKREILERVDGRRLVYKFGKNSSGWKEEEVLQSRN
Outline: as §1

CRX = CRX (Homo sapiens, UniProt O43186 1-299); details: protein: recombinant; tags: N-terminal GST; dsDNA, one strand shown
Outline: as §1

ETV1 = ETV1 (Homo sapiens, UniProt P50549 1-477); details: protein: recombinant; tags: N-terminal GST; dsDNA, one strand shown
Outline: as §1

Sequence of ETV1 (P50549 whole entry): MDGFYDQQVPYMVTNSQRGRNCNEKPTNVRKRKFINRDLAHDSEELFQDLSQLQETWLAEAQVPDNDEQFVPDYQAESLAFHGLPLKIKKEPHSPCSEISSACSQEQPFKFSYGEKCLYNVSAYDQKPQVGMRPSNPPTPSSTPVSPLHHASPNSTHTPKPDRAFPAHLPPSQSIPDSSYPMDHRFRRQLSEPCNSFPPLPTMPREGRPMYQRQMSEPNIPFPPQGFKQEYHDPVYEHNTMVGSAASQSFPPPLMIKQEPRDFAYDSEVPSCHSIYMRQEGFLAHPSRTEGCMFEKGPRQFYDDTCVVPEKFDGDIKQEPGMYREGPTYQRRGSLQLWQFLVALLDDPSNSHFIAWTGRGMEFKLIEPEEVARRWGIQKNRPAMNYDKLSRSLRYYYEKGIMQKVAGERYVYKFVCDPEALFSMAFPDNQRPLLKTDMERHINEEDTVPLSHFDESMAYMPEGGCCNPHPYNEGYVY
Sequence of ELF1 (P32519 whole entry): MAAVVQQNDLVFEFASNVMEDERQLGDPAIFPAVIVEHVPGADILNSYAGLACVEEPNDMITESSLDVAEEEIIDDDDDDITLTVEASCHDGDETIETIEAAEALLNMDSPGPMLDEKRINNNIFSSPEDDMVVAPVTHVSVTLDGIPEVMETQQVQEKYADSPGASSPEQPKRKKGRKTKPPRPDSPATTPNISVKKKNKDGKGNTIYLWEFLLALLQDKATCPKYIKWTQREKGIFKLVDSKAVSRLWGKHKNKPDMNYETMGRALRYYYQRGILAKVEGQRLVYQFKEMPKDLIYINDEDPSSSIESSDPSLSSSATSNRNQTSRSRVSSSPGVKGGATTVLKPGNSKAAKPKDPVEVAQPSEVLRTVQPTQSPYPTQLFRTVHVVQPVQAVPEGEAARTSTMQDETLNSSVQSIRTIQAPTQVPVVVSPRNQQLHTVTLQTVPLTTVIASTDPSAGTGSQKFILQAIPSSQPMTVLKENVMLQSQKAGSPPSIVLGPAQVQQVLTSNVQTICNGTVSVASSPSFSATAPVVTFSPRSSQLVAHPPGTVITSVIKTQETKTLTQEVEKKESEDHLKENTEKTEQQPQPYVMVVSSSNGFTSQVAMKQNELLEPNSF
Sequence of SPIB (Q01892 whole entry): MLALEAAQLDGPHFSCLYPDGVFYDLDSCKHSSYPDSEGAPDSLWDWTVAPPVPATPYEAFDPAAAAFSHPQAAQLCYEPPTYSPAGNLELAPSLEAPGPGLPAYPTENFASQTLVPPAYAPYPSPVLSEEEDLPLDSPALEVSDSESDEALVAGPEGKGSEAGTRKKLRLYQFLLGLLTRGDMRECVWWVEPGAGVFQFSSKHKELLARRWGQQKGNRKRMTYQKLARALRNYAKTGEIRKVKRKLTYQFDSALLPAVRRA
Sequence of ETV5 (P41161 whole entry): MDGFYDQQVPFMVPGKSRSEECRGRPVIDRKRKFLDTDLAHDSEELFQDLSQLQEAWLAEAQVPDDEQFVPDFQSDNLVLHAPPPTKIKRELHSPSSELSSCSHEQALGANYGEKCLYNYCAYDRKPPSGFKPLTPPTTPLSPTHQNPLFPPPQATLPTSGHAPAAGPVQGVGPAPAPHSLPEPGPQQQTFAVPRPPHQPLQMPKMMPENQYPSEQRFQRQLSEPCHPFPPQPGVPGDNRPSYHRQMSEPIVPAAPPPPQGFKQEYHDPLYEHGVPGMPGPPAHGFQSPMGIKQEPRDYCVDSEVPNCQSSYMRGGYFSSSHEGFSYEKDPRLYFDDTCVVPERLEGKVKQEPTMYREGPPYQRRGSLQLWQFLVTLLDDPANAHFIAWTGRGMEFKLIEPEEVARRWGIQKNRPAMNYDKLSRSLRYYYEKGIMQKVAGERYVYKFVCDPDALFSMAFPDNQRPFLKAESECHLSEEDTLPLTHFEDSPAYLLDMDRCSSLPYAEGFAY
Sequence of HSF1 (Q00613 whole entry): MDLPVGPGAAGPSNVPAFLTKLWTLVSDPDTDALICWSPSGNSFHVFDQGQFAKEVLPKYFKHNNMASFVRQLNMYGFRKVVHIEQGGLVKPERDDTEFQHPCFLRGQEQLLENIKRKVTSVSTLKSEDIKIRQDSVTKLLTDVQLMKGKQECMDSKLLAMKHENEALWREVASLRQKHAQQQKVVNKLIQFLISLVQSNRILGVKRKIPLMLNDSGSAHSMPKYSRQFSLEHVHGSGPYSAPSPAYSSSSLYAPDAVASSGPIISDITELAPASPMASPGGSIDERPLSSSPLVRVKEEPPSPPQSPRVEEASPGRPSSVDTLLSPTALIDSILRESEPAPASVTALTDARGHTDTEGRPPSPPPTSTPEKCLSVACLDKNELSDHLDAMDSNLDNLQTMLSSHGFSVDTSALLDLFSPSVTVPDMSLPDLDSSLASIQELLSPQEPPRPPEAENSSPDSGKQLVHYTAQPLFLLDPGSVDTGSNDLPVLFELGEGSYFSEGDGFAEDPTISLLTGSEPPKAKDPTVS
Sequence of CRX (O43186 whole entry): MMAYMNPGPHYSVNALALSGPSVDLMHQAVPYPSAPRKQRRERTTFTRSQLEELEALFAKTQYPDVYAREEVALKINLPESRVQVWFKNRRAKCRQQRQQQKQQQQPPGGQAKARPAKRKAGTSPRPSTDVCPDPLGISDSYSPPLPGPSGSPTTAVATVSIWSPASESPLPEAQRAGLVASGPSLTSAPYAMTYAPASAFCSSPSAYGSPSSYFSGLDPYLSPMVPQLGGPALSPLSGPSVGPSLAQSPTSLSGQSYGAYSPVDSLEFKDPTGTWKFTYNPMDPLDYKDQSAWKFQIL
Sequence of ELF4 (Q99607 whole entry): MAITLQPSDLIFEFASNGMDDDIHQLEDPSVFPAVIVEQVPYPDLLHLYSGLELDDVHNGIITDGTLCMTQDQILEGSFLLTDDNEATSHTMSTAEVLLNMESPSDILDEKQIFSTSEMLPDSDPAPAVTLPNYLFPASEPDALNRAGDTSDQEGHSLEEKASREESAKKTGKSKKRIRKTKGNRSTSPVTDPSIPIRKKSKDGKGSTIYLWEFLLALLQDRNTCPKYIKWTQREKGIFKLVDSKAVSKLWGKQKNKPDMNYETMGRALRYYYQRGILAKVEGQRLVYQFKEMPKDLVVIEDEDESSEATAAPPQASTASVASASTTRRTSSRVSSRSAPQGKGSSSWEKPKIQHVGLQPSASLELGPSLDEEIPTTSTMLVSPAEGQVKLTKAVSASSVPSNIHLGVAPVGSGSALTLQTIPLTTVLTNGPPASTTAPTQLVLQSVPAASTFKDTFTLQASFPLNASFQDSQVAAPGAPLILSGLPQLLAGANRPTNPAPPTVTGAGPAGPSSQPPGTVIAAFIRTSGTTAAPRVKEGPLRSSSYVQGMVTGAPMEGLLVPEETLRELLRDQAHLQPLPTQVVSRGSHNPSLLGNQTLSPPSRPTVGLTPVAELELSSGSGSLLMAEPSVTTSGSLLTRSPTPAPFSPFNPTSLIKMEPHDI

TTCAAT was tested, and the binding signal (FLI1) was 1.33 fold enrichment (6-mer frequency, TF over GST control), the binding signal (ELK1) was 1.42 fold enrichment (6-mer frequency, TF over GST control) and the binding signal (GABPA) was 1.42 fold enrichment (6-mer frequency, TF over GST control). For the same sequence, the binding signal (ERG) was 1.41 fold enrichment (6-mer frequency, TF over GST control), the binding signal (ELF1) was 1.37 fold enrichment (6-mer frequency, TF over GST control) and the binding signal (EHF) was 1.34 fold enrichment (6-mer frequency, TF over GST control). For the same sequence, the binding signal (SPI1) was 1.38 fold enrichment (6-mer frequency, TF over GST control), the binding signal (SPIB) was 1.36 fold enrichment (6-mer frequency, TF over GST control) and the binding signal (ELK3) was 1.26 fold enrichment (6-mer frequency, TF over GST control). The binding signal (FEV) was 1.31 fold enrichment (6-mer frequency, TF over GST control), the binding signal (ETV5) was 1.32 fold enrichment (6-mer frequency, TF over GST control) and the binding signal (HSF1) was 1.27 fold enrichment (6-mer frequency, TF over GST control). For the same sequence, the binding signal (SPIC) was 1.43 fold enrichment (6-mer frequency, TF over GST control), the binding signal (ELF4) was 1.33 fold enrichment (6-mer frequency, TF over GST control) and the binding signal (ELK4) was 1.42 fold enrichment (6-mer frequency, TF over GST control). The binding signal (ETV2) was 1.43 fold enrichment (6-mer frequency, TF over GST control), the binding signal (ELF3) was 1.36 fold enrichment (6-mer frequency, TF over GST control) and the binding signal (CRX) was 1.38 fold enrichment (6-mer frequency, TF over GST control). For the same sequence, the binding signal (ETV1) was 1.45 fold enrichment (6-mer frequency, TF over GST control).
